The panel holds about 83,000 compounds, 20% with a hit somewhere; the sample as a whole holds those more often.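 Interpretation: 100, growth as untreated; towards 0, rising growth inhibition; 0, no net growth; 0 to -100, cell death. Compounds scoring below 10 were considered active.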 A number with no mark means an inactive call. Calls of active or inactive are those of the source.
Experiments:
Test in all cases: NCI-60 one-dose screen, 48 h (100 = growth as untreated, 0 = no growth, -100 = all killed)
Conditions in all cases: 10 µM unless noted
[1] = test system: NCI-H23 lung
[2] = test system: NCI-H226 lung
[3] = test system: NCI-H322M lung
[4] = test system: HOP-62 NSCLC
[5] = test system: NCI-H460 lung
[6] = test system: HOP-92 NSCLC
[7] = test system: NCI-H522 lung
[8] = test system: A549/ATCC NSCLC
[9] = test system: 786-0 renal
[10] = test system: COLO 205 colon
[11] = test system: DU-145 prostate
[12] = test system: K-562 leukemia
[13] = test system: MALME-3M melanoma
[14] = test system: MDA-MB-231 breast
[15] = test system: RXF 393 renal
[16] = test system: SF-268 CNS
[17] = test system: SF-295 CNS
[18] = test system: SF-539 CNS
[19] = test system: UACC-257 melanoma
[20] = test system: M14 melanoma

SMILES | growth [1] | growth [2] | growth [3] | growth [4] | growth [5] | growth [6] | growth [7] | growth [8] | growth [9] | growth [10] | growth [11] | growth [12] | growth [13] | growth [14] | growth [15] | growth [16] | growth [17] | growth [18] | growth [19] | growth [20]
C=C1C[C@](OC)([C@H](O)C(=O)N[C@@H](OC)[C@@H]2C[C@@H](O)C(C)(C)[C@@H](C[C@@H](COC)OC)O2)O[C@H](C)[C@@H]1C | -27.7% (active) | -75.5% (active) | -21% (active) | -35.4% (active) | -41.4% (active) | -65.1% (active) | -55.1% (active) | -49.1% (active) | -61.9% (active) | -15.6% (active) | -49.9% (active) | -50.1% (active) | -71.1% (active) | -55.7% (active) | -92.7% (active) | -32.4% (active) | -51.4% (active) | -65.9% (active) | -53.4% (active) | -54.6% (active)
COc1ccc(/C=C\c2cc(OC)c(OC)c(OC)c2)cc1OCC(=O)Nc1nc2ccc(OC(F)(F)F)cc2s1 | 35.6% | 74.2% | 73.6% | 53.7% | 12.4% | 55.9% | 15.8% | 66.5% | 92.6% | 106% | 6.56% (active) | 22.9% | 26.4% | 36.7% | 26.4% | 45.8% | 40.8% | 14% | 58.7% | 11.5%
CCN(CCO)C(Cc1ccccc1)c1ccccc1 (stereo not given) | 93.1% | 101% | 106% | 96.5% | 104% | 100% | 87.9% | 103% | 105% | 102% | 105% | 107% | 96.5% | 101% | 106% | 101% | 95.5% | 106% | 114% | 89%
CC1[C@H](C)OC(=O)CC(O)CC(O)CC(O)CCC(O)C(O)C[C@]2(O)CC(O)C(C(=O)O)C(CC(OC3O[C@H](C)[C@@H](O)[C@H](N)[C@@H]3O)/C=C/C=C/C=C/C=C/CC/C=C/C=C/[C@H](C)[C@H]1O)O2 (stereo not given in full) | 90.8% | 99.1% | 105% | 105% | 103% | 101% | 114% | 97.8% | 105% | 93.7% | 96.7% | 111% | 99.3% | 92.9% | 107% | 109% | 102% | 96.1% | 101% | 98.6%
CC12CCC3C(CCC4Cc5[nH]c6ccccc6c5CC43C)C1CCC2O (stereo not given) | 49.3% | 41.3% | 43% | 62.8% | 5.72% (active) | 63.4% | 26.4% | 41.5% | 33.5% | 45% | -21.2% (active) | 5.1% (active) | 48.3% | 37.1% | -13.8% (active) | 47.5% | -10.7% (active) | 9.54% (active) | 74.1% | 20.6%
COc1cc2c(=O)n(C3CCCCCCC3)c3c4cc[nH]c4ncc3c2cc1OC | 57.5% | 17.8% | 34.8% | 6.39% (active) | 13.6% | 46.2% | 48.8% | 25.4% | 31.2% | 58.5% | 62.5% | 8.73% (active) | 62.6% | 42.1% | 19.1% | 42.4% | 33.2% | -0.216% (active) | 93.8% | 71.4%
O=C1CN=C(c2ccc(Cl)cc2)c2sccc2N1 | 98% | 93.6% | 91.2% | 106% | 108% | 97.4% | 82.5% | 101% | 103% | 123% | 109% | 88.1% | 97.4% | 100% | 100% | 106% | 96.5% | 93.4% | 119% | 110%
COc1ccc(C2=N[C@@H](Cc3ccccc3)C(=O)Nc3ccsc32)cc1 | 53.7% | 76.3% | 89.8% | 66% | 51.7% | 61.4% | -13.4% (active) | 43.2% | 66.6% | 35.6% | 71.3% | 16.2% | 48.6% | 55.9% | 34.3% | 55.1% | 37% | 44.9% | 44% | 20.7%
CCn1nccc1NC(=O)C(=O)c1cn(Cc2ccc(F)cc2)c2cccc(OC)c12 | 95.8% | 75.1% | 102% | 75.9% | 98.2% | 46.6% | 57.3% | 92.4% | 72.7% | 106% | 106% | 79.9% | 109% | 91.9% | 90.1% | 98.1% | 106% | 98.1% | 97.6% | 88.1%
C[S+]1C=Cc2ccccc2C1c1ccc(Cl)cc1 (stereo not given) | 83.7% | 85.1% | 99.5% | 126% | 99.6% | -54.5% (active) | 18.9% | 78.9% | 111% | 114% | 99.8% | 78.8% | 103% | 103% | 74.8% | 47.1% | 68% | 104% | 92.5% | 83.6%
CCC(O)(CN)c1ccccc1 (stereo not given) | 101% | 92.4% | 102% | 97.3% | 107% | 93.1% | 79.2% | 86.6% | 97.8% | 102% | 107% | 107% | 101% | 101% | 110% | 100% | 92.6% | 99% | 91.9% | 95%
COc1ccc2c(c1)c(-c1nc(-c3c[nH]c4ncccc34)cs1)cn2CCN1CCOCC1 | 57.3% | 49.7% | 57.3% | 27.4% | 40.8% | 28.8% | 44.5% | 51.2% | 55.5% | 61.6% | 45.3% | 38.3% | 71% | 51% | 53.7% | 60.9% | 62% | 48.2% | 92.1% | 49.4%
CC(=O)O[C@H](C[C@H](C(C)C)N(C)C(=O)[C@@H](NC(=O)[C@H]1CCCCN1C)C(C)C)c1nc(C(=O)N[C@@H](Cc2ccccc2)C[C@H](C)C(=O)O)c(C(C)C)s1 | 22.9% | 58.9% | 35.8% | 20% | 6.51% (active) | 51.5% | -21.1% (active) | 8.67% (active) | 16% | -60% (active) | -0.791% (active) | 6.34% (active) | 64.9% | 12.9% | 44.1% | 27.7% | -0.193% (active) | -10.7% (active) | 41.5% | 4.52% (active)
COc1cc(C=Nc2cccc(C(=O)O)c2)ccc1N(CCCl)CCCl | 103% | 92.7% | 100% | 118% | 75.4% | 101% | -3.21% (active) | 96.6% | 105% | 67.1% | 111% | 101% | 84.4% | 106% | 99.4% | 113% | 98.3% | 102% | 85.1% | 104%
C=CC[PH+](c1ccccc1)c1ccccc1.C=CC[PH+](c1ccccc1)c1ccccc1.[Cl][Pt][Cl] | 58.8% | 73.9% | 101% | 95.8% | 91.9% | 16% | 9.41% (active) | 88.2% | 49.7% | 22.2% | 71.7% | 0.456% (active) | -26.4% (active) | 41.8% | -16.6% (active) | 95.5% | 89.8% | 68% | 80% | 51.9%
C/C(=C\c1ccn(-c2ccc(N)c(F)c2)n1)[C@@H]1C[C@@H]2O[C@]2(C)CCC[C@H](C)[C@H](O)[C@@H](C)C(=O)C(C)(C)[C@@H](O)CC(=O)O1 | 30.4% | 50.9% | 25.7% | 38.1% | 15.9% | 53.2% | 18.7% | 26.5% | 25.3% | -8.2% (active) | -26% (active) | 10.5% | 46.3% | 19.6% | 0.639% (active) | 30% | 17.1% | -26.4% (active) | 68.7% | 13.3%

Source: PubChem BioAssay (NCI)
